The full ranking holds about 59,000 sequences; the median of the read-out is about -0.00055, and the lowest 2% start at about -2. Only a selection was taken, and the lowest values are over-represented in it overall.

The nature of this experiment: Identification of proteins required for the processing of the EWS-FLI1 nascent transcript.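 Further: robust z of luciferase light less the median z of siRNAs with the same seed.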 As to conditions: TC32 Ewing sarcoma NR0B1-luc vs CMV-luc (EWS-FLI1 target promoter against control promoter), 48 h; screened at 20 nM (by protocol). The gist of the method:
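Readout: OneGlo luminescence, 48 h post-transfection, TC32-NR0B1-luc vs TC32-CMV-luc in parallel. siRNA 20 nM final, RNAiMax lipid, 600 cells/well; z-score-MAD transformed, then seed-adjusted.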
UUUCCUUCUGCUCUCGUGC against RCAN3 came in with a seed-corrected z-score of 0.855.
As to AAUAGGUGUAAGUCCGUGC against NR5A2, the seed-corrected z-score was -2.54.
UGCCCAUCCACAUUGUCCU against REXO1 came in with a seed-corrected z-score of -0.116.
For the sequence UAACUUUGUCUUUGGAUUC against SETD9, the seed-corrected z-score was 1.15.
As for UGAAGUACACCUUAAAGCC against SCN4A, the seed-corrected z-score was 0.557.
For UAUCUUUUCCCAGUUGGAC against MSRB3, the seed-corrected z-score is -2.11.
UUGGGAUAAUGAUUGUUAC against OR10AG1 returned a seed-corrected z-score of -0.676.
Sequence UGAACUGCCUGGUCUGUCG against PDE6G showed a seed-corrected z-score of -0.214.
AAUCUUCACAUCAUUCUGG against TMEM70: the seed-corrected z-score was -0.646.
As for UGCUCAAUCUGAUAGAUGG against TP63, the figure is -0.257; as for UGUUGUCGCAGUGAGGAGC against KIAA0141, -2.
As to UAAUAGUCAGGUUCCCUGU against OR6C2, the seed-corrected z-score turned out to be -0.02.
As for GAAUGUAGCAAAUGAGUCG against MT1H, the figure is 0.588.
As for UCAGUUCUUGCAGUGCACC against FAM212B, the figure is -0.229; as for AGUGAAUCGAGAGCAAUGG against ELP5, 0.672; as for UAAGCAUCUCACAAAAUCG against MITD1, -0.778.
For UGUAGAAUGAGUAGGCGGC against NMT2, the seed-corrected z-score was -0.0232.
Take UUAUGUGAACCAUCGCAGG against CISD2: the seed-corrected z-score was 0.515.
Then UGUAGUAUCUGAGUCAACC against CENPE, with -2.96; and AAAUAGGCAAGGAAUCUUG against LARP1BP1, with -1.48; and UAAUCUAAUCCUUCUAAAG against PCDHGA7, with 1.3.
With UUUGUUAGGAGCUUGUAGG against C1GALT1C1, the seed-corrected z-score is 1.55.
As for UCUAUGUCUCAGGUACUGC against CCDC15, the seed-corrected z-score is 0.12.
Consider UAUCUUUCUCAGGAGUUUG against OR2T10, for which the seed-corrected z-score was -0.23.
UUAACUUGUUGUAUUGCUG against CCDC109B registered a seed-corrected z-score of 1.36.
The sequence UUUGCGACAAAACAGUUUG against DEPTOR displayed a seed-corrected z-score of 0.125.
Turning to UAGACAUACAUUGAACUCC against SPINK6, the seed-corrected z-score is 1.21.
Then UUCCCAUACCCUAUGGUCG against KCNK10, with -0.13; and AUAGUUCCUUUGACUAUGG against IKZF5, with -0.306.
Regarding UAGGAUCCAGGGUUAGUUU against RPL18, the seed-corrected z-score was -2.17.
In turn, AAGUUACCCACGUAGAUGC against SRSF1 returned a seed-corrected z-score of -1.35.
UAUAGGCAAAGCUAUCUCC against RBM15B came in with a seed-corrected z-score of -0.465.
UGACUUGACUCCGAUCUGC against AP2A1: the seed-corrected z-score was -0.384.
AAUAGGAUAAAUGUUCCGG against SMURF2 returned a seed-corrected z-score of 0.293.
Then AUAUAGGAUCUUAUUGUGC against B4GAT1, with -0.205; and AGUAUAACCAGUGGGAGGC against EWSR1, with -5.73.
In turn, AUAAUACCAACUCAAAUGC against FRRS1L returned a seed-corrected z-score of 1.1.
Sequence UAAUCUGCAAGUCAAGUCU against LYSMD2 displayed a seed-corrected z-score of -1.06.
For the sequence UCCUGAACAGGCUUAUCCC against AXIN1, the seed-corrected z-score was 0.946.
Then UUUGUCUCUGCGGAGGUUC against EIF3D, with -0.479.
In turn, UCAGUUGCUUAUGAUAGUC against CCDC73 showed a seed-corrected z-score of -2.71.
The sequence UCCGUUAUUAGCAUCUGCC against 6-Mar gave a seed-corrected z-score of -0.0888.
Sequence ACAUCAUCCACUUCGUUCC against UNC93B1 displayed a seed-corrected z-score of -3.19.
UUCAUAAAGAGGAGGUACC against CLUH yielded a seed-corrected z-score of 0.239.
UAGUUUAACCUUGUCAUCC against CASC4 gave a seed-corrected z-score of -0.368.
As to UGUUGAUAAGUUACCAUCC against GPCPD1, the seed-corrected z-score was 0.968.
AACCGUUCCAUAUCAUCUC against BEX5 gave a seed-corrected z-score of 0.658.
Sequence UCUCUGAUGAGCAUUAAGG against ZNF26 registered a seed-corrected z-score of -0.977.
As for UUGUCUAGAAAAGUCCUGG against UMODL1, the figure is -2.58; as for UUCACGAGUAGAGAUGUGG against ULK4, -0.0896; as for UAUGUCUUCACGCAGCCGC against PI4KAP2, -1.12.
In the case of AAUCAUAACUGUCAUAUCC against DSPP, the seed-corrected z-score was 0.304.
On to UUGUUAACCAAGACAACGC against SNAPIN, for which the seed-corrected z-score turned out to be 0.13.
Sequence AAUGAUUUUAGAAGCCUGU against NPR3 returned a seed-corrected z-score of 0.11.
For UUCUGACCAAGCAAACUCG against SF3B1, the seed-corrected z-score is -2.7.
In the case of ACCGUGUUCAGAUAGCCUG against RACK1, the seed-corrected z-score was -1.01.
UUCGUGGGUAGCCAUGACC against F8A2: the seed-corrected z-score stood at 0.752.
For the sequence UCCUUGUCGAACAUGAGCC against NTNG2, the seed-corrected z-score is -2.93.
As to AAAGGACUGAUGUCUAACC against DHX15, the seed-corrected z-score was 0.0405.
As for “UUUGCUGGUAUUCUUCACC against ACYP2”, the figure is 0.0336; as for UACAAGAUUAUAGGCGGUC against TRAPPC11, 0.0691; as for UUGAGGGCAGAAGUACACU against FAM231D, -0.76.
In the case of UCAGGGCUCAGACAGGACU against TSC22D3, the seed-corrected z-score is -2.02.
UAUUGUUCCGUCAUGCACU against PTGDS had a seed-corrected z-score of 0.165.
In turn, ACCUUUUUCACUUCUACAC against 2-Mar yielded a seed-corrected z-score of -0.43.
Sequence UUCUUCAUUCCUGCUAGGC against EEF1B2P5 showed a seed-corrected z-score of -0.108.
UUACAAAGAAGCACGUUCA against HOXB8: the seed-corrected z-score was determined as 0.191.
Then AAACUGAGAAACAUCAAGG against ZNF433, with -1.01.
The sequence UCCCGGAAAGCCUUCAUGG against INF2 yielded a seed-corrected z-score of -0.589.
The sequence UUAGGGCUUGGUAUAGAGG against ST18 yielded a seed-corrected z-score of 0.568.
For the sequence UGUCUUCUCAUGCAGUUUC against ACSF2, the seed-corrected z-score was -0.5.
For the sequence AAAUAGACAAAUAGGAUCC against PSMD12, the seed-corrected z-score was -2.98.
Consider UCGUUUUUGACUACCAGGG against PHKB, for which the seed-corrected z-score came out at 0.853.
Turning to UCGGUGAUGAGGCUGAUCC against G6PC3, the seed-corrected z-score turned out to be -0.843.
The sequence UUCGACCCAAGGUUUGUGC against DBF4 yielded a seed-corrected z-score of 0.865.
The sequence UUAGUUAUAACAUAUGACU against LINC00900 yielded a seed-corrected z-score of -0.697.
The sequence UUGGUAUCAUCUUCUGUAG against PLXDC2 yielded a seed-corrected z-score of -0.075.
As for ACAGUGGUGAGUUAUCUCA against CDC42, the seed-corrected z-score was -2.8.
The sequence UUCCGGUUCCUCAUCUUCU against NUCKS1 yielded a seed-corrected z-score of -0.00682.
Turning to UAACUCGAAAGUGAACUUC against MYOZ3, the seed-corrected z-score came out at 0.0654.
Regarding AUAUGCUUCACAGUUCUAG against MMP1, the seed-corrected z-score was -2.83.
Turning to UUUUCUGCCUGAUCUAACU against MAP3K7CL, the seed-corrected z-score was 0.11.
Then UUGGGCAUAUGUUUGCUGC against TACO1, with 0.306; and GAUAGUUGUAGGGUGUGGC against NDUFA3P3, with 0.165.
The sequence UGUCUAAUAAACAAGUUAC against DNA2 returned a seed-corrected z-score of -0.418.
AAGUGGACUUGAGAUGUGG against PPP1R1A returned a seed-corrected z-score of -0.084.
On to UUUCAUCUCUCUUAGAUAC against AP3S1, for which the seed-corrected z-score is -0.346.
The sequence UCAGCAACAACGGAUAUCG against PLEKHG7 gave a seed-corrected z-score of -0.178.
Sequence AUCUUUCCCAGGUUUUUCG against ZNF669 returned a seed-corrected z-score of -2.19.
Consider UAAGAACAUAGUACAGCUC against LDB1, for which the seed-corrected z-score came to -0.519.
As for UAUAUAUCGUGCUUGAUAC against RIPK2, the seed-corrected z-score is 0.0696.
In turn, UGAUGAUACACUGCAAGUC against IGSF3 displayed a seed-corrected z-score of -2.96.
Take UUUCAUGCGACGGUUUUGG against HOXC4: the seed-corrected z-score came out at -0.731.
For the sequence AUAGUUCCCUCGAUGAGGC against CCS, the seed-corrected z-score is 0.322.
The sequence UUCCAGGUCACCAACCACC against IFITM5 returned a seed-corrected z-score of -0.607.
AUACUUGACAUCACCAACC against CDKL2 gave a seed-corrected z-score of -0.981.
As for UUAAUGAUAGAGACUAGGA against LTC4S, the figure is -0.727.
UAAGUCCCAAUUCACUCUC against FAM134B came in with a seed-corrected z-score of 2.19.
As for UACGAUGAUAGCCUUGACC against CNOT10, the figure is -0.215.
For AUCACUCUCACAUACAUGG against RCAN1, the seed-corrected z-score worked out at -0.288.
As to UCACUAGCAAGGUUCUCCC against LARP4B, the seed-corrected z-score was 0.24.
In the case of UACCUUUUAUCCUGGGUUG against LOC285423, the seed-corrected z-score is -2.09.
On to UUUAUUCUAAACACGUACU against RHBDD3, for which the seed-corrected z-score stood at -0.246.
AUAGAUACUGGGAGGUUUG against UBE2J2 returned a seed-corrected z-score of 0.783.
AAGGAUAUUAAGAAGAAUC against ARMCX1: the seed-corrected z-score is 0.793.
Regarding AAGUUGCCAAGAACAUGCU against LINC01168, the seed-corrected z-score was -3.59.
The sequence AAAGUUACGCACCCAAUUG against GBA yielded a seed-corrected z-score of 0.249.
Then UGACCUGUAGCGUUGCAGC against EFCC1, with -0.581; and UAAGUGAUUGGAGGUAAAG against LOC727775, with 0.67.
Sequence AGUGGGUAGAUUCCAUUCC against NRBP2 registered a seed-corrected z-score of -2.82.
As to AAUGCUAUUACGGUUGAUG against FBXL6, the seed-corrected z-score is -0.269.
Consider AUAUCAUUUACUGACAUAG against DNAJB4, for which the seed-corrected z-score was -0.41.
Then GAAUGUUCAUGUGAAAUGC against ZNF365, with 1.68; and UCAAAUUCGUCCUGGGUCC against UGT1A5, with -1.44; and UCAAGCAUCGUGUUGAGCC against TGFBI, with -0.445.
UCAUAGUCCAUUCAGAGUU against CEACAM19 gave a seed-corrected z-score of 0.0695.
Regarding UAUGGGUUCAUCAGGCUCA against SH2D2A, the seed-corrected z-score was -3.05.
Sequence AAACUAUACACGGUCGUCC against RFESD registered a seed-corrected z-score of -0.265.
With UCCGAUGACACCAAGAGCG against REEP5, the seed-corrected z-score is 0.932.
In turn, AUCAAUGACAUAAUCGCUG against SHANK3 came in with a seed-corrected z-score of -0.601.
Sequence UGUCUUUGUAGGCAGCUGG against CLDN14 yielded a seed-corrected z-score of -2.18.
In turn, UGACUGUUGCUCCACUUCC against SH2D3A had a seed-corrected z-score of -0.425.
UUCAGGACGAUCUUGACAG against CHRDL2 had a seed-corrected z-score of -0.237.
In turn, UCAGGAGCAAAGCUUCUUC against VNN3 came in with a seed-corrected z-score of 0.325.
AAUGGAAAUAUUCUCGACC against CNRIP1 had a seed-corrected z-score of -0.303.
Then UUUGGCAAGACUUAACUUG against SCGB1D2, with 0.678.
Regarding UGUUUGAUCUGUAAAAUGG against C15orf32, the seed-corrected z-score is -1.58.
On to UGUAGUAUAUGAUCGACCU against LOC728613, for which the seed-corrected z-score is -11.7.
For the sequence UUUGUCAUUACCCGAACUG against RNASE11, the seed-corrected z-score is 0.455.
In turn, UUCUUUCACGCUUAGUUUC against LOC729978 showed a seed-corrected z-score of 0.995.
UCACAAAACACUUUGCCGU against LIMD1 came in with a seed-corrected z-score of 0.194.
For the sequence AAUGUUUCAAGAAGCUGCU against MED9, the seed-corrected z-score is -1.82.

For the origin of these results see PubChem BioAssay AID1159506 (National Center for Advancing Translational Sciences (NCATS), 2015).
